Test results as given in PubChem BioAssay (NCI).
Compounds without any hit were thinned out: in the full panel of roughly 83,000, 20% have a hit.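 Negative percent growth values reflect cell death: -40 means 40% of the cells present at the start died, and -100 means all died.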 A number with no mark means an inactive call. Calls of active or inactive are those of the source. The calls were made as follows: active = growth percent below 10; inactive = the rest.

System: HL-60(TB) leukemia
Experiment: NCI-60 one-dose screen, 48 h (100 = growth as untreated, 0 = no growth, -100 = all killed)
Details: 10 µM unless noted

Structure (SMILES)	growth
CC(C)C(=O)Nc1nc2c(s1)CCCc1ccn(S(=O)(=O)c3ccccc3)c1-2	83.8%
NC(=O)c1cccc([C@@H]2O[C@H](CO)[C@@H](O)[C@H]2O)c1	39.5%
CC(C)OCC(CCl)OC(=O)Nc1ccccc1 (configuration not stated)	97.3%
Cc1cc(-c2cc(C)c(O)c(C)c2)cc(C)c1O	63.6%
CCSc1nnc(Nc2ccc(C(C)C)cc2)s1	48.8%
CCCCCCCCCCCCCCCCCc1nccn1CCO	64.4%
CNC1=C(Br)C(=O)c2c(C(=O)OC)c(C)nc(C)c2C1=O	24.5%
Cc1ccc(C(C)C)cc1NC(=O)Nc1ccc([N+](=O)[O-])cc1	-8.6% (active)
COc1ccc(CN2c3ccccc3CCc3ccccc32)cc1F	-25.7% (active)
O=C(/C=C/c1ccccc1)N(C1CCCCC1)C1CCCCC1	74%
CCOC(=O)c1cc(C(=O)c2ccc(OC)c(OC)c2)n2c1ccc1ccccc12	99.8%
CCc1nc2cc(/C=C/C(=O)NO)ccc2c(=O)n1CCc1ccc(OC)cc1	0.921% (active)
CCN1C(=O)N(CC)C2C1NC(=S)N2/N=C/C=C/c1ccccc1OC (configuration not stated)	-20.8% (active)
CNC(=O)c1cc(Oc2ccc3c(c2)sc2nc(-c4ccc(Cl)cc4)cn23)ccn1	88.4%
C=C(C)[C@@H]1CC[C@]2(C(=O)O)CC[C@]3(C)[C@H](CC[C@@H]4[C@@]5(C)C[C@@H](CC#Cc6ccccc6C)C(=O)C(C)(C)[C@@H]5CC[C@]43C)[C@@H]12	-14.7% (active)
CCCCCCCCCCCCCCCC(=O)O[C@@H]1[C@@H](O)[C@@H](O)C([C@H](NC(=O)[C@@H]2C[C@@H](CCC)CN2C)[C@H](C)Cl)O[C@@H]1SC (some centres not stated)	98.6%
COc1cc2cc3c(=O)n4c(cc5cc(OC)ncc54)c(=O)n3c2cn1	89.3%
Cc1ccc2c(n1)C(=O)C(Oc1ccc(F)cc1)=CC2=O	54%
COc1ccc2c(c1)c(-c1nc(-c3c[nH]c4ncccc34)cs1)cn2CCO	58%

Structure (SMILES)	growth
Cc1ccc2c(/C=C/C(=O)c3cc(CN4CCOCC4)c(O)c4nc(C)ccc34)cc(CN3CCOCC3)c(O)c2n1	-25.2% (active)
CN1CCN(Cc2ccc(NC(=O)c3cncc(C#Cc4cnc(N)c5ncccc45)c3)cc2Cl)CC1	21.5%
N#CC1C(c2ccc(Cl)cc2)=Nc2c(c(-c3ccccc3)nn2-c2ccccc2)C12C(=O)Nc1ccc(Cl)cc12 (configuration not stated)	-1.59% (active)
COc1cnc2c(c1)C(=O)c1c-2n(CCCN2CCC(O)CC2)c(=O)c2cc(F)ccc12	-8.3% (active)
COC(=O)CCc1c(/C=C2\N=C(c3ccc[nH]3)C=C2OC)[nH]c(C)c1C(=O)OCc1ccccc1	-14.3% (active)
Nc1nc(Cl)c2c(C(F)(F)F)cn(CC3CCNCC3)c2n1	25.5%
C=C(C)[C@@H]1CC[C@]2(C(=O)O)CC[C@]3(C)[C@H](CC[C@@H]4[C@@]5(C)C[C@@H](CC#Cc6ccc(C(F)(F)F)cc6)[C@H](O)C(C)(C)[C@@H]5CC[C@]43C)[C@@H]12	7.01% (active)
O=C(CCCC(=O)Nc1ccc(Cn2nnc3cc(Cl)c(Cl)cc32)cc1)Nc1ccc(CN2N=NC3C=C(Cl)C(Cl)=CC32)cc1 (configuration not stated)	89.7%
OC(c1cc(C(F)(F)F)nc2c(C(F)(F)F)cccc12)C1CCCCN1 (configuration not stated)	50.3%
C#Cc1cccc(NC(=O)c2ccc(NC(=O)C=C)cc2)c1	80.6% [8.25 µM]
Nc1nnc2cc(Cl)ccc2n1	145%
Cc1cnc(C=O)c2cccc([N+](=O)[O-])c12	66.1%
COc1ccc(-c2nn(-c3cccc(Cl)c3)cc2/C=C2\NC(=S)N(c3ccc(Cl)cc3)C2=O)cc1	24.9%
O=C(O)CCC(=O)c1ccc(C2CCCCCC2)cc1	107%
CCN(CC)CCCC(C)Nc1cc(-c2cccc(OC(F)(F)F)c2)nc2ccc(N3CCCC3)cc12 (configuration not stated)	-61% (active)
COc1cc(/C=C/C(=O)c2c(C)oc3nc[nH]c(=O)c23)cc(OC)c1OC	65.9%
CCCSC1=NC2C(N(CC)C(=O)N2CC)N1/N=C/C=C/c1ccccc1[N+](=O)[O-] (configuration not stated)	-29.8% (active)
Cc1ccc(-c2nc(SCc3nc4cc(Cl)c(Cl)cc4[nH]3)[nH]c(=O)c2C#N)cc1	96.9%
